Data as given in PubChem BioAssay AID633 (Emory University Molecular Libraries Screening Center, 2007).
Screen size: about 86,000 compounds; about 1,100 (1.3%) were called active.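 The calls were made as follows: active = compounds whose percent inhibition of the receptor-coactivator binding signal exceeds about 50% in the single-dose screen (limit read from the data); inactive = the rest.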 The list comes from a sample in which actives are over-represented; it also holds similar structures and randomly drawn compounds.

These compounds were tested against Estrogen receptor beta (Homo sapiens) (UniProt Q92731) (assay: blockers of coactivator peptide binding to ERβ – biochemical, TR-FRET, ERβ LBD, SRC-1 peptide, primary screen (AID 633;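 also: 0% = receptor plus peptide wells without compound and 100% = peptide-only wells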)). Conditions: TR-FRET ER-beta LBD / SRC1-Cy5 peptide binding; at 25.6 µM; active compounds read high; receptor agonist-loaded with 1 µM estradiol.
Sequence of Estrogen receptor beta (Homo sapiens) (Q92731 whole entry, looked up, the tested form may be a part): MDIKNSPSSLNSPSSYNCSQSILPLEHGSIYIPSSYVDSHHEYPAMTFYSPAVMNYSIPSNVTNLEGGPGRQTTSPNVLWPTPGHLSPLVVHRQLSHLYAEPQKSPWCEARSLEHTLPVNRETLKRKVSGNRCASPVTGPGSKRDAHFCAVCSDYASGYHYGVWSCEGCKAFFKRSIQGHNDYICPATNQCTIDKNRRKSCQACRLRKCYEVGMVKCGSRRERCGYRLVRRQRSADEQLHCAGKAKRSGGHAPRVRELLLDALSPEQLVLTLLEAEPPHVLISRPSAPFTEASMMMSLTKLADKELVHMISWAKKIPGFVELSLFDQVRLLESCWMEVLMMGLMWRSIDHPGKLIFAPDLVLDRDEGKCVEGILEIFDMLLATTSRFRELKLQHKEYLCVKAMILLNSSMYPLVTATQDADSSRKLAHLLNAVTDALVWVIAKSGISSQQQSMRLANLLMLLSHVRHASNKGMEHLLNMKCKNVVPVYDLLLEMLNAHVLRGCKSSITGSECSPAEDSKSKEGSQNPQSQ
For `Cc1nc2ccc(C(=O)N3CCN(c4ccccc4)CC3)cc2s1`, the inhibition was -22% (inactive). With `COCCCn1c(SCC(=O)Nc2ccccc2)nnc1-c1ccncc1` the inhibition was 1.64% (inactive). With `Cn1c(NN)nc2sc3c(c2c1=O)CCC3` the inhibition was -7.13% (inactive). With `O=C(CSC1=Nc2ccccc2C2=NC(CC(=O)NCc3ccco3)C(=O)N12)NCc1ccco1` (configuration not stated) the inhibition was 16.1% (inactive). `CCCc1ccc(-c2csc(NC(=O)Cc3cccs3)n2)cc1` was tested, and the inhibition was 11.4% (inactive). In the case of `O=C(COc1ccc(S(=O)(=O)NCc2ccccc2)cc1)N1CCOCC1`, the inhibition is reported as -22.9% (inactive). With `COc1ccc(Cc2nnc(NC(=O)Cc3cccs3)s2)cc1` the inhibition was 92% (active). With `COc1cc(S(=O)(=O)N(Cc2cccs2)C2CC2)ccc1-n1cnnn1` the inhibition was -25.2% (inactive). With `COC(=O)c1cc2nc(-c3ccccc3)cc(C(F)(F)F)n2n1` the inhibition was -1.27% (inactive). `O=C(Oc1ccccc1C(=S)N1CCCCC1)c1cc([N+](=O)[O-])cc([N+](=O)[O-])c1` was tested, and the inhibition was -10.5% (inactive). `CCCCNC(=O)C1(c2ccc(OC)cc2)CCOCC1` was tested, and the inhibition was 39.7% (inactive). With `Oc1c(Cl)cc(Cl)c(Cl)c1Cc1c(O)c(Cl)cc(Cl)c1Cl` the inhibition was 94.6% [fluorescence artefact?] (active). With `CCCCNC(=O)c1c[nH]c2ccc(S(=O)(=O)Nc3ccc(OCC)cc3)cc2c1=O` the inhibition was 29.9% (inactive). In the case of `COc1ccc(-n2c(C)csc2=S)cc1`, the inhibition is reported as -15.3% (inactive). With `Brc1ccc(-c2nnc(-c3ccccc3)o2)o1` the inhibition was 60.6% [fluorescence artefact?] (active). `Cc1c(Br)cc(C(=O)N2CCCCCC2)c(C)c1C` was tested, and the inhibition was -18.4% (inactive). With `COc1ccc(NC(=O)CSc2nc(NS(=O)(=O)c3ccc(C)cc3)cc(=O)[nH]2)cc1` the inhibition was -6.84% (inactive). In the case of `O=C(c1cccnc1NCc1ccccc1)N1CCOCC1`, the inhibition is reported as 2.12% (inactive). `Cc1ccc(OCC(=O)Nc2ccc(-c3nnc(-c4ccco4)o3)cc2)cc1` was tested, and the inhibition was 63.5% [fluorescence artefact?] (active). `C=C(C)CNC(=S)/N=c1\scc(C)n1CC` was tested, and the inhibition was 77.4% [fluorescence artefact?] (active). For `CCOC(=O)Cc1csc(NC(=O)CSc2nc(C)cc(=O)[nH]2)n1`, the inhibition was 1.35% (inactive). `Oc1ccc(-c2csc(Nc3cccnc3)n2)cc1` was tested, and the inhibition was 2.46% (inactive). `O=C(NCCCCCCNC(=O)NCc1ccco1)NCc1ccco1` was tested, and the inhibition was -27.9% (inactive). `CC(C)n1c(-c2cccs2)nc2ccccc21` was tested, and the inhibition was -10.4% (inactive). For `CN(c1ccc(C(=O)NCc2ccccn2)cc1)S(C)(=O)=O`, the inhibition was -12.6% (inactive). With `O=C(Nc1nccs1)c1cc(S(=O)(=O)N2CCOCC2)c(Cl)cc1Cl` the inhibition was -7.67% (inactive). In the case of `Cc1cccc(-c2noc(-c3ccc(F)cc3)n2)c1`, the inhibition is reported as -10.2% (inactive). In the case of `CCOc1cc2[nH]c(=S)n(CCN3CCCCC3C)c(=O)c2cc1OCC` (configuration not stated), the inhibition is reported as -0.24% (inactive). For `COc1ccc2[nH]c3ccc(OC)cc3c2c1`, the inhibition was 1.96% (inactive). With `CCCCCCc1cc2cc(-c3nnc(-c4cccc(OC)c4)o3)c(=O)oc2cc1O` the inhibition was 1.17% (inactive). For `CC(=O)c1sc2nc(SCC(=O)N3CCCCC3)[nH]c(=O)c2c1C`, the inhibition was 56.2% (active). For `COc1ccc(C)cc1S(=O)(=O)Nc1cccc(Cl)c1Cl`, the inhibition was -12.3% (inactive). For `CCOC(=O)c1sc(C)c2c1NC(C)(c1cccc3ccccc13)NC2=O` (configuration not stated), the inhibition was 14.4% (inactive). For `COCCCn1c2nc3ccccc3nc2c2c(=O)n(Cc3ccc(Cl)cc3)c(C)nc21`, the inhibition was 12.9% (inactive). For `COC(=O)c1ccc(NC(=O)CSc2nnc(-c3ccncc3)n2C)cc1`, the inhibition was -13.7% (inactive). With `CCN(CC)CC(=O)c1c[nH]c2ccc(OC)cc12` the inhibition was -8.33% (inactive). `COc1ccccc1NC(=O)CSc1nnc(C)n1CC1CCCO1` (configuration not stated) was tested, and the inhibition was -11.8% (inactive). In the case of `COc1ccccc1/C=C/C1=NC(=C\N(C)C)/C(=O)O1`, the inhibition is reported as 1.45% (inactive). With `CC(C)(C)C1CCc2c(sc3nc(SCC(N)=O)nc(N)c23)C1` (configuration not stated) the inhibition was -6.07% (inactive). `Cc1nn(C)cc1CNC(=O)Nc1ccc(Cl)cc1` was tested, and the inhibition was -6.02% (inactive). `N#Cc1c(NC(=O)CSc2nc3ccccc3c(=O)n2Cc2ccco2)sc2c1CCCC2` was tested, and the inhibition was 50.4% [fluorescence artefact?] (active). With `Cc1cc(S(=O)(=O)NC2CCCCC2)ccc1OCC(=O)NCc1cccnc1` the inhibition was -4.71% (inactive). In the case of `COc1ccc(CCNS(=O)(=O)c2ccc(Cl)s2)cc1OC`, the inhibition is reported as -8.93% (inactive). With `Cn1c(C(=O)OC(C(=O)NC2CCCCC2)c2ccccn2)cc2sccc21` (configuration not stated) the inhibition was -0.81% (inactive). `COC(=O)c1ccc(CSc2ccc3nnc(-c4ccccc4)n3n2)o1` was tested, and the inhibition was -3.95% (inactive). With `CCNC(=O)NC(=O)C(C)OC(=O)c1cc(S(=O)(=O)N2CCCCCC2)ccc1OC` (configuration not stated) the inhibition was -4.07% (inactive). With `C=C(C)Cn1c(SCC(=O)NCc2ccco2)nc2sc3c(c2c1=O)CCC3` the inhibition was 9.18% (inactive). In the case of `CCCCCCNC(=O)CSc1nccn1Cc1ccccc1`, the inhibition is reported as -2.58% (inactive). With `O=C(NCCOc1ccccc1)c1ccccc1` the inhibition was 7.95% (inactive). `C1=C(N2CCOCC2)/C(=C/c2nc3ccccc3[nH]2)CC1` was tested, and the inhibition was 72.1% (active). For `C=CCn1c(SCC(=O)/C(C#N)=C(\C)N)nc2sc(C)c(C)c2c1=O`, the inhibition was 16.2% (inactive). `CN(C)CCCNc1c2c(c(C#N)c3nc4ccccc4n13)CCC2` was tested, and the inhibition was 70.9% [fluorescence artefact?] (active). For `CCOc1cc(NC(=O)c2ccco2)c(OCC)cc1NC(=O)COc1ccccc1`, the inhibition was 48.5% (inactive). In the case of `CC(=O)C1=C(C)NC(=O)NC1c1cc(Br)ccc1OCC#N` (configuration not stated), the inhibition is reported as -0.75% (inactive). With `CCn1c(-c2ccoc2C)n[nH]c1=S` the inhibition was -2.85% (inactive). `CCOC(=O)c1ccc(COC(=O)CCc2nc(-c3ccccc3)c(-c3ccccc3)o2)cc1` was tested, and the inhibition was 1.8% (inactive). `COc1ccc(-c2cn3ccsc3n2)cc1` was tested, and the inhibition was 68% (active). In the case of `CCN1CCN(C(c2cccnc2)c2cc(Cl)c3cccnc3c2O)CC1` (configuration not stated), the inhibition is reported as 72.4% [fluorescence artefact?] (active). In the case of `COc1ccc2[nH]cc(/C=C(/C#N)S(=O)(=O)c3ccccc3)c2c1`, the inhibition is reported as 54.7% [fluorescence artefact?] (active). `CCN(c1ccccc1)S(=O)(=O)c1ccc(NC(=O)C(C)(C)C)cc1` was tested, and the inhibition was 14.4% (inactive). For `CCCc1nc2oc3c(OCC)ncnc3c2c2c1COC(C)(C)C2`, the inhibition was 2.61% (inactive). `COc1ccc(-c2noc(-c3ccc(C)cc3)n2)cc1` was tested, and the inhibition was -3.86% (inactive). In the case of `O=C(Nc1ccc(-c2nnc(-c3ccccc3)o2)cc1)c1ccc(Br)o1`, the inhibition is reported as 30% (inactive). In the case of `Nc1ccc(-c2nnc(-c3ccc(-c4ccccc4)cc3)o2)cc1`, the inhibition is reported as 19.9% (inactive). With `N#CC1=C(N)Oc2c(sc3ccccc23)C1c1ccco1` (configuration not stated) the inhibition was 51.7% [fluorescence artefact?] (active). `CC1CN(S(=O)(=O)c2ccccc2)C(C)CN1S(=O)(=O)c1ccccc1` (configuration not stated) was tested, and the inhibition was 1.26% (inactive). For `COc1cccc(-n2c(Cc3cc(=O)[nH]c(=O)[nH]3)nnc2SCC(=O)Nc2ccccc2)c1`, the inhibition was -4.83% (inactive). `O=C(CCC(=O)c1cccs1)NCc1ccccc1` was tested, and the inhibition was 12.1% (inactive). In the case of `O=C1C2C3C=CC(C4CC34)C2C(=O)N1/N=C/c1ccc(-c2ccccc2[N+](=O)[O-])o1` (configuration not stated), the inhibition is reported as 2.95% (inactive). `CCOc1ccc(S(=O)(=O)Nc2ccc(S(=O)(=O)Nc3cc(OC)ccc3OC)cc2)cc1` was tested, and the inhibition was -5.81% (inactive). In the case of `O=C(NCc1ccccn1)c1ccc2nc(-c3ccco3)c(-c3ccco3)nc2c1`, the inhibition is reported as 93% [fluorescence artefact?] (active). In the case of `CCC(c1nnnn1C(C)(C)C)N(Cc1cc2cccc(C)c2n2nnnc12)C1CCCC1` (configuration not stated), the inhibition is reported as 1.68% (inactive). For `CCOCN(C(=O)Cn1c(C(C)O)nc2ccccc21)c1c(C)cccc1CC` (configuration not stated), the inhibition was -15.2% (inactive). With `Cc1ccc(S(=O)(=O)NC(=O)COc2ccccc2C)cc1` the inhibition was 8.77% (inactive). In the case of `CS(=O)(=O)N(CC(=O)Nc1ccc(Cl)c(Cl)c1)C1CCCCC1`, the inhibition is reported as -2.05% (inactive). For `COc1ccc(-c2nnc(SCC(=O)c3ccco3)n2-c2ccccc2)cc1`, the inhibition was 7.14% (inactive). In the case of `CCN(CC)S(=O)(=O)c1ccc2[nH]cc(C(=O)NCCc3ccccc3)c(=O)c2c1`, the inhibition is reported as 51.1% [fluorescence artefact?] (active). `O=C(Cn1c(-c2cscn2)nc2ccccc21)Nc1ccc(Cl)cc1` was tested, and the inhibition was 18.5% (inactive). For `COc1cc(C2CC(=O)c3cnc(NC(C)=O)nc3C2)cc(OC)c1OC` (configuration not stated), the inhibition was -3.76% (inactive). For `COc1cccc2cc(C(=O)N3CCN(C(=O)c4ccccc4)CC3)c(=O)oc12`, the inhibition was -4.03% (inactive). In the case of `CC(=O)Nc1ccc(S(=O)(=O)N2CCN(C(=O)c3ccccc3F)CC2)cc1`, the inhibition is reported as -9.27% (inactive). For `Oc1ccc(CNc2ccccc2O)cc1`, the inhibition was 52.5% [fluorescence artefact?] (active). `O=C(CSc1nnnn1-c1ccccc1)NCc1ccco1` was tested, and the inhibition was 17.8% (inactive). For `Cc1ccc(CNC(=O)CN2CCN(Cc3ccc(Cl)cc3)C2=O)cc1`, the inhibition was 52.1% [fluorescence artefact?] (active). In the case of `Cn1nnnc1SCC(=O)Nc1ccccc1C(=O)NC1CC1`, the inhibition is reported as -5.32% (inactive). With `COc1ccc(CCn2c(=N)c(C(=O)NCc3ccco3)cc3c(=O)n4cccc(C)c4nc32)cc1` the inhibition was 48.1% (inactive). In the case of `COc1ccc(-n2c(SCC(=O)Nc3sc4c(c3C#N)CCCC4)nnc2-c2ccc(O)cc2)cc1`, the inhibition is reported as 60.9% [fluorescence artefact?] (active). For `COc1ccc(CC(=O)Nc2ccc(-c3nnc(-c4ccc(C)cc4)o3)cc2)cc1`, the inhibition was 15.6% (inactive). In the case of `C=CCn1c(SCc2c(C(=O)OC)sc(N)c2C(=O)OC)nnc1-c1ccc(Cl)cc1`, the inhibition is reported as -3.96% (inactive). In the case of `CCCCOC(=O)Cn1c(=O)n(CC(=O)OCCCC)c2cc(C)ccc21`, the inhibition is reported as -3.48% (inactive). With `O=C(/C=C/c1ccc(Cl)cc1Cl)c1cccnc1` the inhibition was 23.9% (inactive). For `COc1ccc(C(C#N)Nc2ccccc2C)cc1` (configuration not stated), the inhibition was -1.62% (inactive).
